The panel holds about 79,000 compounds, 15% with a hit somewhere; the sample as a whole holds those more often. Active and inactive are the calls of the source. Cut-off read from the data, not from the text of the source: active = growth inhibition above about 70%; inactive = the rest.
Legend:
[1] = NCI Yeast Anticancer Drug Screen. Data for the wt1 strain (AID 149);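 note: 0% = growth of vehicle-treated wt1 cultures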; settings: S. cerevisiae wt1 strain (SPY 50644) growth inhibition, active compounds read high
In short: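 Compounds are added to wt1 yeast cultures. Growth is then measured. Inhibition is expressed relative to vehicle-treated controls.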

[2] = NCI Yeast Anticancer Drug Screen. Data for the rad50EPP+ strain (AID 151);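 note: 0% = growth of vehicle-treated control cultures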; settings: S. cerevisiae rad50 mutant strain, active compounds read high
In short: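 One strain with a rad50 alteration (rad50EPP+) was compound-treated, its growth then compared to that of vehicle controls.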

[3] = NCI Yeast Anticancer Drug Screen. Data for the mgt1 strain (AID 153); settings: S. cerevisiae mgt1 mutant growth inhibition, active compounds read high
In short: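 After exposure of the mgt1 yeast mutant to compound, growth was measured and reported as inhibition compared with vehicle controls.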

[4] = NCI Yeast Anticancer Drug Screen. Data for the rad50 strain (AID 155);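 note: 0% = growth of vehicle-only cultures of the same strain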; settings: S. cerevisiae rad50 strain growth inhibition, active compounds read high
In short: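 Inhibition values express reduced yeast growth in compound-treated cultures relative to vehicle-treated controls.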

[5] = NCI Yeast Anticancer Drug Screen. Data for the mec2-1 strain (AID 157); settings: S. cerevisiae mec2-1 strain, active compounds read high
In short: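 Test agents were screened against the mec2-1 yeast strain, with defined DNA repair or cell cycle alteration. Growth was scored as inhibition against vehicle-only controls.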

[6] = NCI Yeast Anticancer Drug Screen. Data for the rad14 strain (AID 159);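 note: 0% = growth of vehicle-treated control cultures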; settings: S. cerevisiae rad14 strain growth inhibition, active compounds read high
In short: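 A mutant yeast strain defective in DNA damage repair is treated with compound; inhibition of its growth is scored against untreated, vehicle-exposed cultures.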

[7] = NCI Yeast Anticancer Drug Screen. Data for the sgs1 mgt1 strain (AID 161);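 note: 0% = growth of cultures given vehicle only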; settings: S. cerevisiae sgs1 mgt1 strain, active compounds read high
In short: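 Genetically altered yeast, compound exposure, growth inhibition relative to vehicle.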

[8] = NCI Yeast Anticancer Drug Screen. Data for the CLN2oe strain (AID 163);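 note: 0% = growth of vehicle-only control cultures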; settings: S. cerevisiae CLN2oe strain, active compounds read high
In short: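 Here, growth inhibition in a cell-cycle-altered yeast strain after compound exposure was quantified against vehicle control growth.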

[9] = NCI Yeast Anticancer Drug Screen. Data for the cln2 rad14 strain (AID 165);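 note: 0% = growth equal to vehicle treated cultures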; settings: S. cerevisiae cln2 rad14 strain, active compounds read high
In short: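 Growth of compound-exposed yeast (cln2 rad14 genotype) measured and expressed as inhibition relative to vehicle.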

[10] = NCI Yeast Anticancer Drug Screen. Data for the bub3 strain (AID 167); settings: S. cerevisiae bub3 mutant strain, active compounds read high
In short: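 Steps: expose the mutant yeast strain to compound; grow alongside vehicle-treated cultures; measure growth; express inhibition against the vehicle cultures.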

[11] = NCI Yeast Anticancer Drug Screen. Data for the wt2 strain (AID 169);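 note: 0% = growth of vehicle-treated yeast cultures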; settings: S. cerevisiae wt2 strain growth inhibition, active compounds read high
In short: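 Genetically defined yeast strains from a DNA-repair/cell-cycle panel were used. Compound-exposed yeast growth was measured, and the inhibition was calculated relative to vehicle treatment.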

[12] = NCI Yeast Anticancer Drug Screen. Data for the mlh1 strain (AID 171);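 note: 0% = growth of vehicle-treated control cultures of the same strain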; settings: S. cerevisiae mlh1 strain growth inhibition, active compounds read high
In short: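 Here the genetically defined yeast mutant is grown with each compound, and the extent to which its growth falls below that of vehicle-exposed cells is reported.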

[13] = NCI Yeast Anticancer Drug Screen. Data for the sgs1 strain (AID 173);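 note: 0% = growth of vehicle-only control cultures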; settings: S. cerevisiae sgs1 mutant, active compounds read high
In short: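 Relative growth inhibition, referenced to vehicle, was determined in a yeast strain with a defined alteration affecting DNA damage repair or cell cycle control after compound exposure.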

[14] = NCI Yeast Anticancer Drug Screen. Data for the mlh1 rad18 strain (AID 175); settings: S. cerevisiae mlh1 rad18 strain growth inhibition, active compounds read high
In short: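 In this whole-cell yeast screen, a strain with altered DNA damage repair is challenged with compound, and its growth is measured against matched vehicle-treated controls.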

[15] = NCI Yeast Anticancer Drug Screen. Data for the rad18 strain (AID 177); settings: S. cerevisiae rad18 mutant growth inhibition, active compounds read high
In short: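 Screen uses a yeast strain with a defined lesion in DNA damage repair; compound effect is read as loss of growth compared to untreated vehicle cultures.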

[16] = at 5.0 µM (retest, dose inferred, filed as 0.5)
[17] = at 50.0 µM (retest, dose inferred, filed as 5.0)

Measured: growth inhibition

O=[N+]([O-])c1ccc2[nH]c3c(-c4ccccc4)nccc3c2c1
inactive: [1]; at 1.2 µM -4% | [1]; at 3.7 µM -8% | [2]; at 1.2 µM 20% | [2]; at 3.7 µM 43% | [2]; at 11.0 µM 68% | [3]; at 1.2 µM -2% | [3]; at 3.7 µM -4% | [4]; at 1.2 µM -3% | [4]; at 3.7 µM 2% | [4]; [16] 10% | [5]; at 1.2 µM -4% | [5]; at 3.7 µM -6% | [5]; [16] -5% | [6]; at 1.2 µM -1% | [6]; at 3.7 µM -1% | [7]; [16] 10% | [8]; at 1.2 µM -8% | [8]; at 3.7 µM 38% | [9]; [16] -10% | [10]; at 1.2 µM 10% | [10]; [16] 52% | [11]; at 1.2 µM 0% | [11]; at 3.7 µM 43% | [12]; at 1.2 µM -2% | [12]; at 3.7 µM 15% | [13]; at 1.2 µM -12% | [13]; at 3.7 µM 0% | [14]; [16] 3% | [15]; at 1.2 µM -1% | [15]; at 3.7 µM -4%
active: [1]; at 11.0 µM 87% | [1]; at 33.0 µM 94% | [1]; at 100.0 µM 92% | [2]; at 33.0 µM 79% | [2]; at 100.0 µM 79% | [3]; at 11.0 µM 94% | [3]; at 33.0 µM 97% | [3]; at 100.0 µM 97% | [4]; at 11.0 µM 92% | [4]; at 33.0 µM 96% | [4]; [17] 96% | [4]; at 50.0 µM 98.8% | [4]; at 100.0 µM 96% | [5]; at 11.0 µM 96% | [5]; at 33.0 µM 98% | [5]; [17] 97% | [5]; at 50.0 µM 91.2% | [5]; at 100.0 µM 98% | [6]; at 11.0 µM 85% | [6]; at 33.0 µM 96% | [6]; at 100.0 µM 95% | [7]; [17] 98% | [7]; at 50.0 µM 93% | [8]; at 11.0 µM 96% | [8]; at 33.0 µM 96% | [8]; at 100.0 µM 96% | [9]; [17] 96% | [9]; at 50.0 µM 98.3% | [10]; at 3.7 µM 90% | [10]; at 11.0 µM 96% | [10]; at 33.0 µM 97% | [10]; [17] 97% | [10]; at 50.0 µM 98.8% | [10]; at 100.0 µM 96% | [11]; at 11.0 µM 96% | [11]; at 33.0 µM 98% | [11]; at 100.0 µM 98% | [12]; at 11.0 µM 96% | [12]; at 33.0 µM 97% | [12]; at 100.0 µM 97% | [13]; at 11.0 µM 93% | [13]; at 33.0 µM 97% | [13]; at 100.0 µM 96% | [14]; [17] 96% | [14]; at 50.0 µM 97.8% | [15]; at 11.0 µM 95% | [15]; at 33.0 µM 96% | [15]; at 100.0 µM 97%
